Experimental data from PMC9911399, “Two distinct binding modes provide the RNA-binding protein RbFox with extraordinary sequence specificity”.
Residue numbers refer to the chain shown, from its start. Whole data set: some 16,000 sequences, median “ka relative to ugcaugu” near 0.096, cut for the highest 2% near 0.35. This excerpt belongs to a sample that is enriched for the highest values.

T1: RBFOX1 RRM RbFoxmut (Fox-RRM*) (Homo sapiens, UniProt Q9NWB1 109-208, R118D;E147R;N151S;E152T)
T1 sequence: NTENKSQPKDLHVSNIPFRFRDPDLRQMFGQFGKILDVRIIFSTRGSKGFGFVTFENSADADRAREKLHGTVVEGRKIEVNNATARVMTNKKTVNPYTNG

B1: UCUUCUA (DNA:RNA)
RNA: GGGAGACCGGAAUUCAGAUUGUCCUCUUCUAUUAAAUCCCGUCGUAGCCACCA
DNA 1: CAATCTGAATTCCGGTCTCCC
DNA 2: TGGTGGCTACGACGGGATT
B2: CCUCCAG (DNA:RNA)
RNA: B1 RNA with U25C, U28C, U30A, A31G
DNA 1: CAATCTGAATTCCGGTCTCCC
DNA 2: TGGTGGCTACGACGGGATT
B3: GAACAGU (DNA:RNA)
RNA: GGGAGACCGGAAUUCAGAUUGUCCGAACAGUUUAAAUCCCGUCGUAGCCACCA
DNA 1: CAATCTGAATTCCGGTCTCCC
DNA 2: TGGTGGCTACGACGGGATT
B4: ACGUGUG (DNA:RNA)
RNA: B1 RNA with U25A, U27G, C29G, A31G
DNA 1: CAATCTGAATTCCGGTCTCCC
DNA 2: TGGTGGCTACGACGGGATT
B5: CCCUACC (DNA:RNA)
RNA: B1 RNA with U25C, U27C, C29A, U30C, A31C
DNA 1: CAATCTGAATTCCGGTCTCCC
DNA 2: TGGTGGCTACGACGGGATT
B6: UAUCCCC (DNA:RNA)
RNA: B1 RNA with C26A, U28C, U30C, A31C
DNA 1: CAATCTGAATTCCGGTCTCCC
DNA 2: TGGTGGCTACGACGGGATT
B7: AUUUAGC (DNA:RNA)
RNA: B3 RNA with G25A, A26U, A27U, C28U, U31C
DNA 1: CAATCTGAATTCCGGTCTCCC
DNA 2: TGGTGGCTACGACGGGATT
B8: CCCGUAG (DNA:RNA)
RNA: B1 RNA with U25C, U27C, U28G, C29U, U30A, A31G
DNA 1: CAATCTGAATTCCGGTCTCCC
DNA 2: TGGTGGCTACGACGGGATT
B9: CCUGGAG (DNA:RNA)
RNA: B1 RNA with U25C, U28G, C29G, U30A, A31G
DNA 1: CAATCTGAATTCCGGTCTCCC
DNA 2: TGGTGGCTACGACGGGATT
B10: GCAGUAG (DNA:RNA)
RNA: B3 RNA with A26C, C28G, A29U, G30A, U31G
DNA 1: CAATCTGAATTCCGGTCTCCC
DNA 2: TGGTGGCTACGACGGGATT
B11: CAGGUCU (DNA:RNA)
RNA: B3 RNA with G25C, A27G, C28G, A29U, G30C
DNA 1: CAATCTGAATTCCGGTCTCCC
DNA 2: TGGTGGCTACGACGGGATT
B12: CAUUAAC (DNA:RNA)
RNA: B3 RNA with G25C, A27U, C28U, G30A, U31C
DNA 1: CAATCTGAATTCCGGTCTCCC
DNA 2: TGGTGGCTACGACGGGATT
B13: UGCAUCC (DNA:RNA)
RNA: B1 RNA with C26G, U27C, U28A, C29U, U30C, A31C
DNA 1: CAATCTGAATTCCGGTCTCCC
DNA 2: TGGTGGCTACGACGGGATT
B14: UGCAUUC (DNA:RNA)
RNA: B1 RNA with C26G, U27C, U28A, C29U, A31C
DNA 1: CAATCTGAATTCCGGTCTCCC
DNA 2: TGGTGGCTACGACGGGATT
B15: UUCAUGC (DNA:RNA)
RNA: B3 RNA with G25U, A26U, A27C, C28A, A29U, U31C
DNA 1: CAATCTGAATTCCGGTCTCCC
DNA 2: TGGTGGCTACGACGGGATT
B16: UGCAUAG (DNA:RNA)
RNA: B1 RNA with C26G, U27C, U28A, C29U, U30A, A31G
DNA 1: CAATCTGAATTCCGGTCTCCC
DNA 2: TGGTGGCTACGACGGGATT
B17: UGCACCC (DNA:RNA)
RNA: B1 RNA with C26G, U27C, U28A, U30C, A31C
DNA 1: CAATCTGAATTCCGGTCTCCC
DNA 2: TGGTGGCTACGACGGGATT
B18: UGCAUGC (DNA:RNA)
RNA: B3 RNA with G25U, A26G, A27C, C28A, A29U, U31C
DNA 1: CAATCTGAATTCCGGTCTCCC
DNA 2: TGGTGGCTACGACGGGATT
B19: GUCCUGC (DNA:RNA)
RNA: B3 RNA with A26U, A27C, A29U, U31C
DNA 1: CAATCTGAATTCCGGTCTCCC
DNA 2: TGGTGGCTACGACGGGATT
B20: UGCUGCA (DNA:RNA)
RNA: B1 RNA with C26G, U27C, C29G, U30C
DNA 1: CAATCTGAATTCCGGTCTCCC
DNA 2: TGGTGGCTACGACGGGATT
B21: UGCAUUG (DNA:RNA)
RNA: B1 RNA with C26G, U27C, U28A, C29U, A31G
DNA 1: CAATCTGAATTCCGGTCTCCC
DNA 2: TGGTGGCTACGACGGGATT
B22: UGCAUAC (DNA:RNA)
RNA: B1 RNA with C26G, U27C, U28A, C29U, U30A, A31C
DNA 1: CAATCTGAATTCCGGTCTCCC
DNA 2: TGGTGGCTACGACGGGATT
B23: UGCGUCC (DNA:RNA)
RNA: B1 RNA with C26G, U27C, U28G, C29U, U30C, A31C
DNA 1: CAATCTGAATTCCGGTCTCCC
DNA 2: TGGTGGCTACGACGGGATT
B24: UGCAUCG (DNA:RNA)
RNA: B1 RNA with C26G, U27C, U28A, C29U, U30C, A31G
DNA 1: CAATCTGAATTCCGGTCTCCC
DNA 2: TGGTGGCTACGACGGGATT

Molecular target: T1, RBFOX1 RRM RbFoxmut (Fox-RRM*)
Assay: EMSA; HiTS-Eq, 1 nM pool, 10 min; buffer printed only for the single-RNA assays: 10 mM Tris pH 7.5, 150 mM NaCl, 3.4 mM EDTA, 0.001% NP-40, 30 C
Details: tags: His6 N-terminal (pET28a); label: 5' 32P
Outline: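 A pool of RNA with 7 randomized nucleotides, 5′-radiolabelled and with DNA-annealed flanks, was equilibrated at 1 nM for 10 min in 50 µL with purified RbFox RRM, wild type or mutant, across increasing protein concentrations. Free RNA was separated by 8% native PAGE, excised, reverse-transcribed, barcoded by PCR and sequenced. Relative association constants were obtained from read-count changes of each RNA species versus the control reaction and normalised to the cognate motif.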

| Binder | binding signal |
| --- | --- |
| B1 | 0.0886 KA relative to UGCAUGU |
| B2 | 0.101 KA relative to UGCAUGU |
| B3 | 0.0727 KA relative to UGCAUGU |
| B4 | 0.203 KA relative to UGCAUGU |
| B5 | 0.0909 KA relative to UGCAUGU |
| B6 | 0.0611 KA relative to UGCAUGU |
| B7 | 0.134 KA relative to UGCAUGU |
| B8 | 0.101 KA relative to UGCAUGU |
| B9 | 0.113 KA relative to UGCAUGU |
| B10 | 0.122 KA relative to UGCAUGU |
| B11 | 0.0783 KA relative to UGCAUGU |
| B12 | 0.113 KA relative to UGCAUGU |
| B13 | 0.421 KA relative to UGCAUGU |
| B14 | 0.13 KA relative to UGCAUGU |
| B15 | 0.13 KA relative to UGCAUGU |
| B16 | 0.146 KA relative to UGCAUGU |
| B17 | 0.127 KA relative to UGCAUGU |
| B18 | 1.29 KA relative to UGCAUGU |
| B19 | 0.104 KA relative to UGCAUGU |
| B20 | 0.251 KA relative to UGCAUGU |
| B21 | 0.494 KA relative to UGCAUGU |
| B22 | 0.161 KA relative to UGCAUGU |
| B23 | 0.091 KA relative to UGCAUGU |
| B24 | 0.922 KA relative to UGCAUGU |
